Potency data for 15 molecules are collected here from PubChem BioAssay (NCATS).

SMILES strings stand for the structures. Records with an inconclusive call do not appear. Activity calls are given as the source filed them. The call rests on the fitted dose curve; in most records, active means well fitted cell-killing curve with a large enough effect; inconclusive means small, poorly fitted or top-dose-only effect, or effect the other way; inactive means flat fitted curve, though single readings scatter.

Assay in all cases: Primary qHTS to identify gynecologic anti-cancer compounds using libraries of approved drugs and bioactive compounds (AID 1345084); further: nearly all actives have a fitted effect of over 55% in size
(In general: Quantitative high-throughput screening tests each substance at several concentrations.)

One assay concerns C33A. To be noted: Gynecologic cancer cell panel viability, ATPlite luminescence, 48 h; series mostly up to 57.5 µM. The method, boiled down:
(§1)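 Measured: luminescence after ATPlite addition (15 min, RT). Exposure: 48 h, 37 C, 5% CO2.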
For orientation: In ATP-based viability assays light output follows the ATP content of the culture.

The subject of another assay is CAOV3. To be noted: Gynecologic cancer cell panel viability, ATPlite luminescence, 48 h; series mostly up to 57.5 µM. The method, boiled down:
as §1

The subject of another assay is CASKI. The settings on record: Gynecologic cancer cell panel viability, ATPlite luminescence, 48 h; series mostly up to 57.5 µM. The method, boiled down:
as §1

For the next assay, the system named is Es-2. To be noted: Gynecologic cancer cell panel viability, ATPlite luminescence, 48 h; series mostly up to 57.5 µM. The method, boiled down: as §1
For a further assay, the system named is Hek293T. To be noted: Gynecologic cancer cell panel viability, ATPlite luminescence, 48 h, control line for the selectivity index; series mostly up to 57.5 µM. The method, boiled down:
as §1

For another assay, the system named is JEG-3. The settings on record: Gynecologic cancer cell panel viability, ATPlite luminescence, 48 h; series mostly up to 57.5 µM. The method, boiled down: as §1
Another assay deals with OV90. The settings on record: Gynecologic cancer cell panel viability, ATPlite luminescence, 48 h; series mostly up to 57.5 µM. The method, boiled down:
as §1

The subject of the next assay is PA-1. The settings on record: Gynecologic cancer cell panel viability, ATPlite luminescence, 48 h; series mostly up to 57.5 µM. In outline:
as §1

A further assay concerns SKOV3. The settings on record: Gynecologic cancer cell panel viability, ATPlite luminescence, 48 h; series mostly up to 57.5 µM. In outline: as §1
Another assay concerns HeLa. The settings on record: Gynecologic cancer cell panel viability, ATPlite luminescence, 48 h; series mostly up to 57.5 µM. The method, boiled down: as §1
Potency means the concentration at half of the fitted maximal effect.

In the case of `Cn1c(=O)c2c(ncn2CC(O)CO)n(C)c1=O` (configuration not stated), the Potency entry in the assay with C33A, with CAOV3, with CASKI, with Es-2, in the assay with Hek293T and with JEG-3 was “inactive” in each case. In addition, the Potency result in the assay on OV90, in the assay with PA-1 and with SKOV3 was “inactive” throughout.
On to `CC(C)(C#N)c1cc(Cn2cncn2)cc(C(C)(C)C#N)c1`, for which the Potency result in the assay with C33A, with CAOV3, in the assay on CASKI, in the assay with Es-2, in the assay on Hek293T and in the assay on JEG-3 was “inactive” throughout. Further, the Potency entry in the assay with OV90, with PA-1 and in the assay with SKOV3 was “inactive” throughout.
For the molecule `COc1ccc(C(=O)CC(=O)c2ccc(C(C)(C)C)cc2)cc1`, the Potency result in the assay with C33A, with CAOV3, with CASKI, in the assay on Es-2, with Hek293T and with JEG-3 was “inactive” each time. Moreover, the Potency result with OV90, in the assay on PA-1 and in the assay with SKOV3 was “inactive” throughout.
`CN1CCCC(n2nc(Cc3ccc(Cl)cc3)c3ccccc3c2=O)CC1` (configuration not stated): the Potency entry with C33A, in the assay with CAOV3, with CASKI, in the assay on HeLa, in the assay with Hek293T and in the assay on JEG-3 was “inactive” throughout. The Potency result in the assay with SKOV3 was “inactive”.
Consider `CCN(C)C(=O)Oc1cccc([C@H](C)N(C)C)c1`, for which the Potency entry in the assay on C33A, in the assay on CAOV3, in the assay with CASKI, in the assay with Es-2, in the assay with Hek293T and in the assay with JEG-3 was “inactive” throughout. In addition, the Potency result in the assay with OV90, in the assay with PA-1 and with SKOV3 was “inactive” in each case.
As to `CCOc1cc(N)c(Cl)cc1C(=O)NCC1CN(Cc2ccc(F)cc2)CCO1` (configuration not stated), the Potency result in the assay with C33A, in the assay with CAOV3, in the assay with CASKI, in the assay with Es-2, in the assay with Hek293T and in the assay with JEG-3 was “inactive” throughout. Also, the Potency result in the assay on SKOV3 was “inactive”.
With `CC1=NN(c2ccccc2)C(=O)C1`, the Potency entry in the assay on C33A, in the assay with CAOV3, with CASKI, with Es-2, in the assay on Hek293T and in the assay with JEG-3 was “inactive” each time. The Potency entry with OV90, in the assay on PA-1 and in the assay with SKOV3 was “inactive” throughout.
For the molecule `CN(CCOc1ccc(CC2SC(=O)NC2=O)cc1)c1ccccn1` (configuration not stated), the Potency entry with C33A, in the assay on CAOV3, in the assay with CASKI, in the assay with Es-2, in the assay with Hek293T and with JEG-3 was “inactive” throughout. The Potency result in the assay with PA-1 and with SKOV3 was “inactive” each time.
In the case of `CNS(=O)(=O)CCc1ccc2[nH]cc(C3CCN(C)CC3)c2c1`, the Potency entry in the assay with C33A, in the assay with CAOV3, with CASKI, in the assay with Es-2, with Hek293T and with JEG-3 was “inactive” in each case. Further, the Potency result in the assay on OV90, in the assay on PA-1 and in the assay on SKOV3 was “inactive” each time.
In the case of `CC1(C)[C@H](C(=O)O)N2C(=O)C[C@H]2S1(=O)=O`, the Potency entry in the assay on C33A, with CAOV3, in the assay on CASKI, in the assay on Es-2, in the assay on Hek293T and with JEG-3 was “inactive” each time. Moreover, the Potency result in the assay with OV90, with PA-1 and in the assay with SKOV3 was “inactive” each time.
For the molecule `C[C@@H]1CN(c2c(F)c(N)c3c(=O)c(C(=O)O)cn(C4CC4)c3c2F)C[C@H](C)N1`, the Potency entry with C33A, in the assay on CAOV3, in the assay on CASKI, in the assay with Es-2, in the assay with Hek293T and in the assay with JEG-3 was “inactive” in each case. Moreover, the Potency entry in the assay with OV90, in the assay on PA-1 and in the assay with SKOV3 was “inactive” each time.
With `C[C@@H]1C[C@H]2[C@@H]3CCC4=CC(=O)C=C[C@]4(C)[C@@]3(Cl)[C@@H](O)C[C@]2(C)[C@@]1(OC(=O)c1ccco1)C(=O)CCl`, the Potency result in the assay with C33A, in the assay on CAOV3, in the assay with CASKI, with HeLa, in the assay on OV90 and with PA-1 was “inactive” each time. For the same molecule, the Potency result in the assay on SKOV3 was “inactive”.
Consider `CC(C)(C)NC(=O)[C@H]1CC[C@H]2[C@@H]3CC[C@H]4NC(=O)C=C[C@]4(C)[C@H]3CC[C@]12C`, for which the Potency result in the assay with C33A, in the assay on CAOV3, in the assay with CASKI, with Es-2, with Hek293T and in the assay on JEG-3 was “inactive” throughout. Besides, the Potency result with PA-1 was “inactive”. The Potency in the assay with SKOV3 was 12.6 µM (active).
In the case of `CC(=O)[C@H]1CC[C@H]2[C@@H]3CC=C4C[C@@H](O)CC[C@]4(C)[C@H]3CC[C@]12C`, the Potency result in the assay with C33A, in the assay on CAOV3, in the assay on CASKI, in the assay with Es-2, with Hek293T and in the assay on JEG-3 was “inactive” each time. Further, the Potency result in the assay on OV90, in the assay with PA-1 and in the assay with SKOV3 was “inactive” each time.
Take `CNNCc1ccc(C(=O)NC(C)C)cc1`: the Potency result in the assay with C33A, in the assay with CAOV3, in the assay with CASKI, in the assay with Es-2, with Hek293T and in the assay on JEG-3 was “inactive” throughout. Further, the Potency result in the assay on OV90, in the assay with PA-1 and with SKOV3 was “inactive” throughout.
